Experimental data published in the supplement of paper PMC10849652.
The full data set covers some 8,800 targets. This sample favours those with a hit. About 0.5% of all pairs of compound and target were hits. A number with no mark means an inactive call.

Chain of UniProt O60508 (O60508 whole entry, looked up): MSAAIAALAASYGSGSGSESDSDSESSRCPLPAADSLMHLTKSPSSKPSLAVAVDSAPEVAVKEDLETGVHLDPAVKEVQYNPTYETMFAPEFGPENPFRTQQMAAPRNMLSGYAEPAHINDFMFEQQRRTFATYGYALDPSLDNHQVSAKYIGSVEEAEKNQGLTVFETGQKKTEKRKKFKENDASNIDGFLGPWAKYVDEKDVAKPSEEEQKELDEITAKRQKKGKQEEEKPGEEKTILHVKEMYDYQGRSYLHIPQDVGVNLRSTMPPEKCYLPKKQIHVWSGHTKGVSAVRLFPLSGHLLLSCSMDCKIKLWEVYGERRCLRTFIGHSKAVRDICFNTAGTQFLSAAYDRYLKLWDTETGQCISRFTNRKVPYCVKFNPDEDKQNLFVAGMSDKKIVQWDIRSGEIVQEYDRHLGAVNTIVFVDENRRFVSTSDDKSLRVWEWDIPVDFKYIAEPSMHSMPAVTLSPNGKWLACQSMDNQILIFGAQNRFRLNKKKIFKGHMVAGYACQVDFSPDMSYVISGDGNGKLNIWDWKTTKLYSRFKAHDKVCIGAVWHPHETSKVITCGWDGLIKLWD
Chain of UniProt Q13111 (Q13111 whole entry, looked up): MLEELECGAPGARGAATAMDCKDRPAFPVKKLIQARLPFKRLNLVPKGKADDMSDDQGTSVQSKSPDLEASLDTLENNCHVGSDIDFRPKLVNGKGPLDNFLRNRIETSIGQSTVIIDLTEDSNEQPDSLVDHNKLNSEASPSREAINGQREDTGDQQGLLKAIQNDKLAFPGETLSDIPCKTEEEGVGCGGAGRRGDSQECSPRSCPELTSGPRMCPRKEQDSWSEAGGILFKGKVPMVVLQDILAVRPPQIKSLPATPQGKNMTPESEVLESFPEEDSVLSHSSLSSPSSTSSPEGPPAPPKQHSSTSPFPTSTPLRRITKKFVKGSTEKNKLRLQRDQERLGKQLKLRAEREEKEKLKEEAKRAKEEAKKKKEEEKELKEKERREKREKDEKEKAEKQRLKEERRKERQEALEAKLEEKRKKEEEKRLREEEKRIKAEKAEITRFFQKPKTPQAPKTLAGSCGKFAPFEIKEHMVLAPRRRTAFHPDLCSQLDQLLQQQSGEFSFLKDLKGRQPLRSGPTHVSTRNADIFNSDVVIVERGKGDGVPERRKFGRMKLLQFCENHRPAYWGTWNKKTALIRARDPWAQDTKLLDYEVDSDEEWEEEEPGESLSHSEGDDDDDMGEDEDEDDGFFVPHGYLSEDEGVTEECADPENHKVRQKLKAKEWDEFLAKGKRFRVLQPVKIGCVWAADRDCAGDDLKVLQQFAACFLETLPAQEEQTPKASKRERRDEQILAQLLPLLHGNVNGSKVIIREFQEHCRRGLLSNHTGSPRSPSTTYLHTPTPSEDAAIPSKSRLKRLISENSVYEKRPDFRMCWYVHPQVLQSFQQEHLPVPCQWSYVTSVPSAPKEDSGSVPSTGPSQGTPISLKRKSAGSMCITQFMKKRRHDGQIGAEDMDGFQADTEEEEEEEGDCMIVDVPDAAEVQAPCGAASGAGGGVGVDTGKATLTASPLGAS
Chain of UniProt P18859 (P18859 whole entry, looked up): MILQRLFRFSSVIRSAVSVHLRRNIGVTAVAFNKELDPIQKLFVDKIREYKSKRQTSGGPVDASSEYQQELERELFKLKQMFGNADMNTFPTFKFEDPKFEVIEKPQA
Chain of UniProt P49069 (P49069 whole entry, looked up): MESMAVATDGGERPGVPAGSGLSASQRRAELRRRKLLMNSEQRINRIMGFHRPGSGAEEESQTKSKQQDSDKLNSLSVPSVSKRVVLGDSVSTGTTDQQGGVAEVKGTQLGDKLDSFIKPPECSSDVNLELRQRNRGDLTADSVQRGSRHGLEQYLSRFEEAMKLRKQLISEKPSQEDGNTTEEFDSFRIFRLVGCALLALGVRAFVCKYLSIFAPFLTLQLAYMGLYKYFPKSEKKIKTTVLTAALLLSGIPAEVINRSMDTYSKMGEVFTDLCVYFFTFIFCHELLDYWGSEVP
Chain of UniProt Q9Y6H1 (Q9Y6H1 whole entry, looked up): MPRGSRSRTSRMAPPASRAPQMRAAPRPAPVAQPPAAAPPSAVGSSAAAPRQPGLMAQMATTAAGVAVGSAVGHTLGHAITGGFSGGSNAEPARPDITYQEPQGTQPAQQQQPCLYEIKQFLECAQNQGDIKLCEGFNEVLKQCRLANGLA
Chain of UniProt P98196 (P98196 whole entry, looked up): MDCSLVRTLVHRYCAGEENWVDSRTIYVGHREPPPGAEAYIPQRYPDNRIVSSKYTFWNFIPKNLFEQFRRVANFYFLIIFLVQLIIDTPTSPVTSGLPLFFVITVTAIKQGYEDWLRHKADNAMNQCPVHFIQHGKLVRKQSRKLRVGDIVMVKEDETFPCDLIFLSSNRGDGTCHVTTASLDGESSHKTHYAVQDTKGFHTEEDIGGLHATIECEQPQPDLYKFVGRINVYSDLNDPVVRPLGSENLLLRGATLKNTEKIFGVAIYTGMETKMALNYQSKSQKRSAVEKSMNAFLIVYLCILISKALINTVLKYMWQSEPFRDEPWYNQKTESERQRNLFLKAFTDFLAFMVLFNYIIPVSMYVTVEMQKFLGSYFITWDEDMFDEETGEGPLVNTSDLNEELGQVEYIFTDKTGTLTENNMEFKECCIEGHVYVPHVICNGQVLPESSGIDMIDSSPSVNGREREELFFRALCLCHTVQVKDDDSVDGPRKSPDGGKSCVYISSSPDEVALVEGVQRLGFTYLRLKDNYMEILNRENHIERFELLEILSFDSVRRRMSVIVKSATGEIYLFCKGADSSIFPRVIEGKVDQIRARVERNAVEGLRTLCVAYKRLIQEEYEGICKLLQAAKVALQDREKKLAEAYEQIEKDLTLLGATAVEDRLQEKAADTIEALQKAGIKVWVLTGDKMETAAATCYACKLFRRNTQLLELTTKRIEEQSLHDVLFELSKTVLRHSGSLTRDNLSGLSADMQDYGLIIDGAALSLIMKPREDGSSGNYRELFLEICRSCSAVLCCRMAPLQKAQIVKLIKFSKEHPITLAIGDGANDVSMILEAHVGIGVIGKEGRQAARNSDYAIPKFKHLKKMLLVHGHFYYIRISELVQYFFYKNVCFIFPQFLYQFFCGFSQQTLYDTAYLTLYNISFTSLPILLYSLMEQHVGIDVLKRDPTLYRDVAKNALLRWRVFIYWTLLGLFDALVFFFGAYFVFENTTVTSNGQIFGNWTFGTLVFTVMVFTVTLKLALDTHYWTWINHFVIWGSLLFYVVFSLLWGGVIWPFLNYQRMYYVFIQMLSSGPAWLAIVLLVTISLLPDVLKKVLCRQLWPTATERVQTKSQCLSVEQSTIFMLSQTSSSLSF
Chain of UniProt P14635 (P14635 whole entry, looked up): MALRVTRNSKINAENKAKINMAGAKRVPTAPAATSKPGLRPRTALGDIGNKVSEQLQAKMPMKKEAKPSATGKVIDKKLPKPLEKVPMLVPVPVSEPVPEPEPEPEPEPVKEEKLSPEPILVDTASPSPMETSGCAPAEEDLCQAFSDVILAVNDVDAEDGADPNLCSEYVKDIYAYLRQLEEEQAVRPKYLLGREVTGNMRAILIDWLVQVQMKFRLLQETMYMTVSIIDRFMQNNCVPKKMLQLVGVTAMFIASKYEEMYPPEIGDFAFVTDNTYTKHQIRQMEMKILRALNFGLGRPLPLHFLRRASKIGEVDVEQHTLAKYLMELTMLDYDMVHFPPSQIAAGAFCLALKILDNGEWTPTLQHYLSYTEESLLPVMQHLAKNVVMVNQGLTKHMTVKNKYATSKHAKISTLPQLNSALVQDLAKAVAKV
Chain of UniProt O75909 (O75909 whole entry, looked up): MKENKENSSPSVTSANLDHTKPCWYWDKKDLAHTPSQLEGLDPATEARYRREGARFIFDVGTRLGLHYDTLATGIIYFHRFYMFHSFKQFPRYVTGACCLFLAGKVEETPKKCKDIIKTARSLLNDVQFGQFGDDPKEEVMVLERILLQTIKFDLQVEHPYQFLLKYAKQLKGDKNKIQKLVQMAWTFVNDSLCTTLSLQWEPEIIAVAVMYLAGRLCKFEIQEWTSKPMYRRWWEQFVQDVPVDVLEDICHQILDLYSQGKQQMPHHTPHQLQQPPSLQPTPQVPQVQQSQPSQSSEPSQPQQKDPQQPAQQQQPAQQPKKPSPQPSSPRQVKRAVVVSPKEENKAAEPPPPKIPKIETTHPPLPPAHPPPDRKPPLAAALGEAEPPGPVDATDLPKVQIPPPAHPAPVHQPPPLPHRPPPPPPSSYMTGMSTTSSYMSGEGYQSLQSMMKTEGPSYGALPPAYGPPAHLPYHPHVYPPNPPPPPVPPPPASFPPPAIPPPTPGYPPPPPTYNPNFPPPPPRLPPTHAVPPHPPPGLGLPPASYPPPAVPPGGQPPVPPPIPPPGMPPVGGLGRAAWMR
Chain of UniProt Q9HB09 (Q9HB09 whole entry, looked up): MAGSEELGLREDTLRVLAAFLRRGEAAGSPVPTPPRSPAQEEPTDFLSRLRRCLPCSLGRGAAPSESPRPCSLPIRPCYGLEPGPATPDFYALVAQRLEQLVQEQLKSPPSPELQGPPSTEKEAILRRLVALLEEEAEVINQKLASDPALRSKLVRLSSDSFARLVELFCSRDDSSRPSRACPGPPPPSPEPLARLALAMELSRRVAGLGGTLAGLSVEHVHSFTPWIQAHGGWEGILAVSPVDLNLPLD
Chain of UniProt Q8TCD1 (Q8TCD1 whole entry, looked up): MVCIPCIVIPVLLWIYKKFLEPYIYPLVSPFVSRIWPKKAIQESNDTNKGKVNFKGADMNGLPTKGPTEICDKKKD
Chain of UniProt Q14012 (Q14012 whole entry, looked up): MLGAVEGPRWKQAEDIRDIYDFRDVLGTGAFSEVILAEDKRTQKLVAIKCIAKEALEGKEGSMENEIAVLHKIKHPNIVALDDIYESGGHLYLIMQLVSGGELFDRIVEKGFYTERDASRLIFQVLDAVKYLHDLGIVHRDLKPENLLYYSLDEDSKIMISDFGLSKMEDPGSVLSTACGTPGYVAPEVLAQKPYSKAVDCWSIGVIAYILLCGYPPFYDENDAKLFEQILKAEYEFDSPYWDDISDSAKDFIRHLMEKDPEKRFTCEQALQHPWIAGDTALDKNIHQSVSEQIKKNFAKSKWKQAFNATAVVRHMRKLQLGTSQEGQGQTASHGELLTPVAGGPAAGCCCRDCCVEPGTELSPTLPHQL

These targets were tested with C[C@@H](Oc1cc(-c2cnn(C3CCNCC3)c2)cnc1N)c1c(Cl)ccc(F)c1Cl [crizotinib] (assay: log2 fold change, soluble protein after heating vs DMSO (PISA); higher = thermal stabilisation; K562 lysate, 10 uM; active = over 0.2 and 3.5 SD of the protein, either way, in both replicates (recomputed)).
Method in brief: (§1)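 A 30 min treatment with 10 μM compound was applied to crude K562 extract at 1 mg/mL protein in PBS pH 7.4 with 1 mM MgCl2. Heating for 3 min spanned 48°C-58°C, after which aliquots were pooled, adjusted to 0.5% NP-40 at 4°C and spun at 21,000xg for 90 min. TMTpro 16plex LC-MS/MS of the supernatant, with channel sums equalised, gave values recorded as log-two fold change in thermal stability against solvent controls, from duplicates.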
ATXN2 (UniProt Q99700) was tested, and the log2 fold change was 0.028.
CHCHD2 (UniProt Q9Y6H1) showed a log2 fold change of 0.119.
CDC40 (UniProt O60508) showed a log2 fold change of -0.053.
Work on CCNK isoform 4 (UniProt O75909) yielded a log2 fold change of -0.008.
C18orf32 (UniProt Q8TCD1) was tested, and the log2 fold change was -0.07.
CHAF1A (UniProt Q13111) showed a log2 fold change of 0.012.
Target CAMK2G isoform 8 (UniProt Q13555) has a log2 fold change of -0.177.
In the case of CBX1 (UniProt P83916), the log2 fold change is reported as 0.023.
Work on ATP5PF isoform 2 (UniProt P18859) yielded a log2 fold change of 0.054.
With CCNB1 (UniProt P14635) the log2 fold change was -0.024.
BCL2L12 (UniProt Q9HB09) gave a log2 fold change of 0.01.
In the case of ATP11A (UniProt P98196), the log2 fold change is reported as -0.005.
Target CAMK1 (UniProt Q14012) has a log2 fold change of -0.078.
CAMLG (UniProt P49069) gave a log2 fold change of 0.014.
In the case of CHAC2 (UniProt Q8WUX2), the log2 fold change is reported as 0.003.
Target CANX isoform 2 (UniProt P27824) has a log2 fold change of -0.002.
Target BRD2 isoform 2 (UniProt P25440) has a log2 fold change of 0.024.

These targets were tested with C[C@H](C1=CC=C(C=C1)C(=O)NC2=C3C=CNC3=NC=C2)N in the same assay as above.
Method in brief: as §1
BLOC1S6 (UniProt Q9UL45) gave a log2 fold change of 0.048.
BAG4 (UniProt O95429) was tested, and the log2 fold change was -0.056.
CCNC (UniProt P24863) gave a log2 fold change of 0.075.
CALM2 (UniProt P0DP24) gave a log2 fold change of -0.252.
Work on CEP76 (UniProt Q8TAP6) yielded a log2 fold change of -0.063.
CDS2 (UniProt O95674) was tested, and the log2 fold change was -0.029.
CCAR2 (UniProt Q8N163) gave a log2 fold change of -0.009.
CDKN2AIP (UniProt Q9NXV6) gave a log2 fold change of -0.04.
BRD3 (UniProt Q15059) was tested, and the log2 fold change was -0.333 (active).
CEP120 (UniProt Q8N960) showed a log2 fold change of -0.105.
Target C18orf25 (UniProt Q96B23) has a log2 fold change of 0.022.
CDAN1 (UniProt Q8IWY9) showed a log2 fold change of 0.
Work on ATAD1 (UniProt Q8NBU5) yielded a log2 fold change of -0.081.
CCT6A (UniProt P40227) showed a log2 fold change of 0.009.
C5orf51 (UniProt A6NDU8) gave a log2 fold change of 0.039.
CHCHD4 isoform 2 (UniProt Q8N4Q1) showed a log2 fold change of -0.316.
Work on CCPG1 isoform 5 (UniProt Q9ULG6) yielded a log2 fold change of -0.036.
For CD63 (UniProt P08962), the log2 fold change was -0.415 (active).
Work on CES2 isoform 4 (UniProt O00748) yielded a log2 fold change of -0.003.
CFDP1 (UniProt Q9UEE9) was tested, and the log2 fold change was -0.288 (active).
AURKAIP1 (UniProt Q9NWT8) showed a log2 fold change of -0.017.
In the case of CCDC186 (UniProt Q7Z3E2), the log2 fold change is reported as 0.295 (active).
In the case of ATP13A1 (UniProt Q9HD20), the log2 fold change is reported as 0.047.
ATXN2 (UniProt Q99700) was tested, and the log2 fold change was 0.019.
Target CHCHD2 (UniProt Q9Y6H1) has a log2 fold change of 0.044.
Target CDC40 (UniProt O60508) has a log2 fold change of -0.027.
In the case of CCNK isoform 4 (UniProt O75909), the log2 fold change is reported as -0.213 (active).
Target C18orf32 (UniProt Q8TCD1) has a log2 fold change of -0.093.
In the case of CHAF1A (UniProt Q13111), the log2 fold change is reported as -0.054.
CAMK2G isoform 8 (UniProt Q13555) gave a log2 fold change of -0.053.
For CBX1 (UniProt P83916), the log2 fold change was 0.279 (active).
For ATP5PF isoform 2 (UniProt P18859), the log2 fold change was 0.591 (active).
In the case of CCNB1 (UniProt P14635), the log2 fold change is reported as -0.019.
For BCL2L12 (UniProt Q9HB09), the log2 fold change was 0.045.
With ATP11A (UniProt P98196) the log2 fold change was -0.108.
In the case of CAMK1 (UniProt Q14012), the log2 fold change is reported as -0.145.
CAMLG (UniProt P49069) was tested, and the log2 fold change was 0.179.
In the case of CHAC2 (UniProt Q8WUX2), the log2 fold change is reported as 0.57 (active).
Target CANX isoform 2 (UniProt P27824) has a log2 fold change of -0.037.
BRD2 isoform 2 (UniProt P25440) gave a log2 fold change of 0.128.
